Among all 300,000 compounds or so, about 2,300 (0.77%) were called active. The sample holds actives, similar compounds and a random draw of the others, so the mix is not that of the screen. Unmarked numbers belong to inactive results.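 Rule for the calls: active = mean activation of at least 80% with every replicate also reaching 80%; inconclusive = mean reaches 80% but some replicate falls short; inactive = the rest.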

The nature of the assay: activators of MITF-driven TRPM1 promoter reporter, primary screen, cell-based, SK-MEL-5, luciferase, single point (AID 588334).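 Note: 0% = neutral control wells and 100% = parthenolide positive control wells.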 Conditions: SK-MEL-5 TRPM1-promoter luciferase, 24 h; at 12.5 µM; active compounds read high; % of positive control, neutral wells = 0.
Turning to `COc1cc(C(=O)N2CCN(S(=O)(=O)c3ccc(C(C)C)cc3)CC2)ccc1OCC(=O)N1CCOCC1`, the activation is -0.869%. For `Cc1cc([N+](=O)[O-])ccc1NS(=O)(=O)c1ccccc1`, the activation is 6.15%. As for `O=C(Nc1nnc(C2CC2)s1)c1cc(Cl)sc1Cl`, the figure is 6.39%; as for `Cc1cc(/C=C2\SC(=O)N(C)C2=O)c(C)n1-c1cccc(C(=O)O)c1`, 3.12%; as for `O=C(COC(=O)c1ccccc1C(=O)c1ccccc1)c1ccco1`, 1.5%. As for `Cc1ccoc1C(=O)Nc1cccc(Oc2ccccc2)c1`, the figure is 87% (active); as for `O=C(CSc1nnc(-c2ccco2)n1CC1CCCO1)c1ccccc1` (stereo not drawn), 5.67%. As for `CC(C)Cn1cnc2c(SCc3ccc(Cl)cc3)nc(N)nc21`, the figure is 12.1%; as for `COc1cccc(C(=O)CC(=O)C(=O)Nc2ccc([N+](=O)[O-])cc2C)c1`, 0.189%.

With `Oc1ccc(-c2nc3ccccc3nc2-c2ccc(O)cc2O)c(O)c1`, the activation is -29.5%.

For `Cc1ccc(S(=O)(=O)N2CCN(C(=O)c3cc(S(=O)(=O)N4CCOCC4)ccc3F)CC2)cc1`, the activation is -4.55%. The same measure for `C=CCC[C@H](Cc1ccc(F)cc1)C(=O)OC[C@@H](NC(=O)[C@@H](CC=C)CC(=O)N[C@H](CO)Cc1ccccc1)C(C)(C)C`: -0.905%; for `CN(C)C(CNC(=O)c1cc2ccccc2o1)c1ccccc1` (stereo not drawn): 1.76%; for `COc1ccc(-c2nnc(-c3ccc4ccccc4c3)o2)cc1`: 93.8% (active). As for `NN=C(NN=Cc1ccccc1)c1ccccc1`, the figure is 35.2%; as for `O=C(Cc1ccc(NC(=O)C2CCCN(C(=O)CCc3ccccc3)C2)cc1)Nc1ccc(C(=O)N2CCOCC2)cc1` (stereo not drawn), 8.07%. For `Cc1cccc(OC(=O)c2sc3ncn(C)c(=O)c3c2C)c1`, the activation is 93.6% (active).

Take `CN(c1ccc(C(=O)NCCC2=CCCCC2)cc1)S(C)(=O)=O`: the activation was 45.6%. As for `Cc1ccc(C(=O)c2c(NC(=O)c3ccccc3)sc(C)c2C)cc1`, the figure is 24.2%. The same measure for `Cc1ccccc1OCC(=O)Nc1ccc(N2CCN(C(=O)C(C)C)CC2)c(Cl)c1`: -59.2%; for `O=C(NCCSc1ccccc1)c1ccco1`: 61.4%; for `COC(=O)c1ccc(Nc2ncnc3sccc23)cc1`: 93.3% (active). As for `CCCn1nnc2sc3c(c2c1=O)CCC(C)C3` (stereo not drawn), the figure is 99.2% (active); as for `CC(=O)c1cnc(-c2ccccc2)s1`, 13.4%; as for `COc1ccc(CC(=O)N[C@@H]2c3cc(OC)c(OC)cc3C[C@H]2OCc2ccccc2)cc1`, -0.621%.

On to `CCCCNc1c(-c2ccc(OC)c(Sc3ccc(OC)cc3)c2)nc2ccc(Cl)cn12`, for which the activation was 4.02%.

As to `O=C(NN=Cc1ccc([N+](=O)[O-])cc1)C1CC1`, the activation was 17.3%. The same measure for `Cc1ccc(C(=O)NCCNS(=O)(=O)c2ccccc2)cc1`: 0.954%; for `Cc1ccc2cc(/C=N/Nc3ccc(C(=O)O)cc3)c(Cl)nc2c1`: 99.2% (active). The same measure for `Cc1ccc(C)c(C(C)NC(=O)C2CCCO2)c1` (stereo not drawn): -7.6%; for `O=C(Cc1ccc(S(=O)(=O)N2CCOCC2)s1)Nc1ccc(Br)c(C(F)(F)F)c1`: 17.8%. The same measure for `Cc1cc(NC(=O)c2cc3ccccc3o2)no1`: -6.37%; for `CCOC(=O)c1nc(Nc2ccc(C(=O)OC)cc2)c2ccccc2n1`: 8.95%. In the case of `CC(=O)Nc1cccc(-c2csc(Nc3cccc(C)n3)n2)c1`, the activation is 137% (active). As for `Cc1ccc2sc(NNC(=O)c3ccc4c(c3)OCCO4)nc2c1C`, the figure is -0.623%. For the compound `COc1ccccc1-c1nnc(NC(=O)c2ccc3ncsc3c2)o1`, the activation was -3.99%. The same measure for `O=C(Cc1nc2ccccc2[nH]c1=O)c1ccc(Cl)cc1`: 50.8%; for `CCN(CC)CCCC(C)n1c2nc(=O)[nH]c(=O)c-2nc2cc(Cl)ccc21` (stereo not drawn): -84%. As for `CCCCc1ccc(NC(=S)N2CCCC(CO)C2)cc1` (stereo not drawn), the figure is 105% (active). Consider `Cc1ccc2nc(N3CCN(C(=O)c4ccco4)CC3)sc2c1`, for which the activation is 103% (active). For the compound `CS(=O)(=O)N1CCc2nc(-c3ccccc3)sc2C1`, the activation is 92.1% (active). As for `CC(C)c1ccc(C=NNc2ccc([N+](=O)[O-])cn2)cc1`, the figure is 16.4%. The same measure for `CCOC(=O)c1ccccc1OC(=O)Oc1ccccc1C(=O)OCC`: -22.1%; for `Cc1sc(NC(=O)c2ccc3ncsc3c2)c(C(N)=O)c1C`: 103% (active); for `Cc1ccc(NC(=O)COc2ccc(/C=N\NC(=O)c3cccnc3)cc2)cc1C`: 13.6%. As for `COc1ccc([C@H]2CC(=O)C=C(c3ccc(C)cc3)C2)cc1`, the figure is 18.7%; as for `CC(C)(C)OC(=O)N1CCC(C(=O)Nc2cccc(C(=O)NCCc3ccccc3)c2)CC1`, 0.242%.

Regarding `COC(=O)c1ccc(NCc2cc(O)ccc2O)cc1`, the activation is 3%. The same measure for `COc1cccc(C=CC(=O)C=CC=Cc2ccccc2)c1`: -4.72%. Regarding `COc1ccc2sc(-c3ccc(N(C)C)cc3)c(C#CCO)c2c1`, the activation was 51.4%. As for `CCCSc1ccc([C@H]2N[C@@](Cc3ccccc3)(C(=O)OC)[C@H]3C(=O)N(C)C(=O)[C@@H]23)cc1`, the figure is 1.47%; as for `COC(=O)c1cn(CC(=O)NCc2cccs2)c2ccccc12`, 81.5% (active); as for `O=C(Nc1cccc(S(=O)(=O)N2CCCCC2)c1)c1cncc(Br)c1`, -5.18%. The same measure for `CC(C)N(C(=O)[C@H]1C[C@H](CC(=O)NCCC2=CCCCC2)C(=O)N2CCc3c([nH]c4cc(CCC(=O)N(C)C)ccc34)[C@]12C)C(C)C`: 10.3%. As to `CS(=O)(=O)N1CCN(c2cccc(Cl)n2)CC1`, the activation is -7.99%. The same measure for `Brc1ccccc1/C=N/Nc1nc2ccccc2o1`: 81.1% (active); for `COc1ccc(C(=O)NC2=NCCS2)c(OC)c1`: 33.9%; for `COc1ccc(NC(=O)Nc2cccc3cccnc23)cc1`: 40.1%. As for `O=C(CSc1nnc(-c2ccco2)n1-c1ccccc1)NCCc1ccccc1`, the figure is -10.2%; as for `COC(=O)Cc1[nH]n(-c2nc3ccccc3s2)c(=O)c1C(C)=Nc1ccc(OC)cc1`, -94.9%. Take `Cc1ccc(C(=O)NNC(=O)c2ccc3c(c2)OCCO3)cc1`: the activation was 109% (active). As for `Cc1c(NS(=O)(=O)c2cccc(C(=O)Nc3ccc(SC(F)F)cc3)c2)c(=O)n(-c2ccccc2)n1C`, the figure is -11%. The same measure for `C[C@@H]1NS(=O)(=O)c2cc(Cl)ccc2O[C@@H]1c1ccccc1`: 2.48%; for `Cc1cc(C(=O)N/N=C/c2ccccc2[N+](=O)[O-])c(C)o1`: 84.3% (active); for `O=c1ccn([C@@H]2O[C@H](CNS(=O)(=O)c3cc4ccccc4s3)[C@@H](O)[C@H]2O)c(=O)[nH]1`: -4.34%. Turning to `O=C(Nc1ccc(S(=O)(=O)N2CCOCC2)cc1)C1CCN(S(=O)(=O)c2ccc(Cl)cc2)CC1`, the activation is -12.4%. As for `Oc1cccc(/C=N/Nc2ccc(Cl)nn2)c1O`, the figure is -6.43%; as for `Cc1ccc2nc(N3C(=O)C(O)=C(C(=O)c4ccco4)C3c3cccc(O)c3)sc2c1` (stereo not drawn), 10%. As for `COc1cc(OC)c(C(=O)NNC(=O)c2ccccc2-n2cccc2)cc1OC`, the activation was 7.14%. The same measure for `COc1cc(C(=O)OCc2cc(=O)n3ccsc3n2)ccc1OC(C)C`: 25%. On to `COc1ccc(N=C(C)c2sc3ccccc3c2O)cc1`, for which the activation is 123% (active). The same measure for `O=C(NNc1ncnc2c1cnn2-c1ccccc1)c1ccco1`: 2.51%. As for `Nc1cc(=O)n(Cc2ccccc2)c(=O)n1Cc1ccccc1`, the figure is -2.74%; as for `CCc1c(Nc2ccccc2Cl)nc(N)[nH]c1=O`, 0.399%. As for `O=C(NC1CCCCCC1)c1cccnc1Sc1ccc(Cl)cc1`, the figure is 6.6%.

As to `O=[N+]([O-])c1ccc(NS(=O)(=O)c2ccccc2)c(Cl)c1`, the activation was -5.26%.

For `COc1ccc(-c2cc3ncccc3cn2)cc1`, the activation is 72%.

With `CN[C@H](C(=O)NC[C@H]1O[C@@H](n2cnc3c(N)ncnc32)[C@H](O)[C@@H]1O)[C@@H](C)OCc1ccccc1`, the activation was 17%.

In the case of `Clc1ccccc1SCc1nc2ccccc2[nH]1`, the activation was 98.6% (active). The same measure for `Cc1cc(CN(C)C(=O)c2cc(COc3ccc(C)c(C)c3)on2)n[nH]1`: 11.7%. The same measure for `Cn1cc(C2OC(=O)c3ccccc32)c2ccccc21` (stereo not drawn): -10.6%.

`O=C(Nc1cccc(S(=O)(=O)N2CCCC2)c1)c1cncc(Br)c1`: the activation is 15.2%. As for `C=C(C)C(=O)Nc1cccc(C(C)=O)c1`, the figure is 5.72%. Regarding `Cc1nc2ccc(NC(=O)C(F)(F)F)cc2o1`, the activation was -1.51%. As for `C/C(=C\C(=O)c1cccnc1)Nc1ccc(C)c(C)c1`, the figure is 104% (active); as for `CC(C)c1ccc(NC(=O)Cn2ncc3ccccc32)cc1`, 93% (active); as for `CC(C#N)OC(=O)c1cccnc1SCC(=O)Nc1ccc2c(c1)OCO2` (stereo not drawn), -11.6%. `Cc1cc(OCCCC(=O)Nc2cc(S(=O)(=O)N3CCOCC3)ccc2N2CCOCC2)ccc1Cl`: the activation was 2.58%.

For `Cc1nc2cc(NC(=O)Nc3cccc(F)c3)ccc2n1C`, the activation was 12.9%. Turning to `O=CN1CCN(C(=O)c2ccc(Br)o2)CC1`, the activation is -12.5%. In the case of `Cc1occc1C(=O)NNC(=S)NCC(C)C`, the activation is -2.13%. As for `COc1cc(NC(=O)c2[nH]cnc2C(N)=O)cc(C(=O)Nc2cccc(C(F)(F)F)c2)c1`, the figure is -88.9%; as for `O=S(=O)(Cc1ccc(Cl)cc1Cl)c1ccc(Cl)cc1`, 16.2%; as for `Cc1nn(-c2ccc([N+](=O)[O-])cc2)c(N)c1-c1ccccc1`, 97.5% (active). As for `O=C(Nc1c(Br)cc2c(c1Br)Cc1cc([N+](=O)[O-])ccc1-2)C(Cl)Cl`, the figure is -16.6%; as for `COc1cc(OC)cc(-c2sc3ccc(OC)cc3c2-c2ccc3cc[nH]c3c2)c1`, 7.42%; as for `O=C1COc2c1ccc(O)c2O`, 1.19%. With `C=CCCC(=O)N1C[C@H]2CON(C)[C@H]2C[C@H]1c1cccc(Nc2ccccc2)c1`, the activation is 17.1%.

(Values after PubChem BioAssay AID588334 (Broad Institute, 2011).)
